These results are taken from PubChem BioAssay.

Assay [1] concerns Wnt5a (protein binding on small-molecule microarray). The assay can be described thus: Wnt5a binders on small-molecule microarray, primary screen, biophysical, 635/667 nm fluorescence (AID 1142).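 Further: fluorescence read at 667 nm with signal to noise per printed feature.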 Particulars: 635 nm fluorescence, higher = more signal.
Assay [2] in a line: cell viability in Huh7 cells, primary screen, cytotoxicity control for HCV replication inhibitor project, CellTiter-Glo luminescence, basal, 48 h (AID 1143).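 Further: Huh7 hepatoma cells carrying a hepatitis C replication reporter with no stimulus; test concentration not given here.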 To be noted: Huh7 HCV replicon, higher = more signal, called active from +8 up or from −8 down.
Assay [3] is described as follows: P. aeruginosa biofilm formation inhibitors, primary screen, PAO1 strain, BacTiter-Glo luminescence, LB-PBS (AID 1144). To be noted: 12 h, higher = more signal.
Assay [4] is described as follows: CREB reporter modulators without forskolin, primary screen, cell-based, PC12, CRE-LacZ reporter, unstimulated (AID 1145). To be noted: no forskolin, luminescence, 4.5 h, higher = more signal, called active from +8 up or from −8 down.
A short description of assay [5]: CREB reporter modulators under forskolin, primary screen, cell-based, PC12, CRE-LacZ reporter, forskolin-stimulated (AID 1146).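 Further: PC12 cells with 6xCRE LacZ reporter stimulated by forskolin 10 µM; beta-galactosidase reporter signal reflecting CREB driven transcription.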 To be noted: luminescence, 4.5 h, higher = more signal, called active from +8 up or from −8 down.
Assay [6] addresses Streptavidin (Streptomyces avidinii) (UniProt P22629). The assay can be described thus: streptavidin binders on small-molecule microarray, primary screen, artefact control for SMM compound annotation, biophysical, 635/667 nm fluorescence (AID 1147).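 Further: signal reflects streptavidin binding to arrayed compounds as a control protein.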 Particulars: streptavidin binding, higher = more signal.
A short description of assay [7]: small-molecule binders of probe aInhba, primary screen, biochemical, small-molecule microarray, 635/667 nm fluorescence (AID 1148).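 Further: score merges 667nm spot fluorescence with signal-to-noise for antibody binding to printed compounds.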 Particulars: higher = more signal.
For assay [8], the target named is Torsin-1A (Homo sapiens) (UniProt O14656). The assay can be described thus: torsin A binders from cell lysate, primary screen, small-molecule microarray, wild-type, 635/667 nm (AID 1149). Particulars: COS7 hTOR1A-WT lysate, 635 nm fluorescence, higher = more signal.
Chain of Torsin-1A (Homo sapiens) (O14656 whole entry, looked up): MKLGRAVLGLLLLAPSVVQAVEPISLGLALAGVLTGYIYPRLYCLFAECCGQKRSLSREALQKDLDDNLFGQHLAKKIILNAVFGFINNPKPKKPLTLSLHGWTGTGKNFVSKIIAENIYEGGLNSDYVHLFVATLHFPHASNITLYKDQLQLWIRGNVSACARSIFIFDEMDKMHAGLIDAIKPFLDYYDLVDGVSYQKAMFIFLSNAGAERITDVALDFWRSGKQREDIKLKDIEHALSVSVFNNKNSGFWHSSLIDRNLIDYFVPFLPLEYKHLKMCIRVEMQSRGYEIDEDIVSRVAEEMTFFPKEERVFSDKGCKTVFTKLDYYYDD
Assay [9] has the same target. In words: small-molecule binders of mutant TOR1A in lysate, primary screen, cell lysate, small-molecule microarray, COS7 lysate, 635/667 nm fluorescence (AID 1150).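 Further: score pools 667 nm emission and signal to noise measuring lysate protein binding.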 To be noted: COS7 hTOR1A mutant lysate, 635 nm fluorescence, higher = more signal.
Assay [10] concerns Sonic hedgehog protein (Shh). In words: small-molecule binders of Shh protein, primary screen, biochemical, small-molecule microarray, 635/667 nm fluorescence (AID 1151).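 Further: Shh protein binding to compounds spotted on small-molecule microarray slides; score combines spot fluorescence intensity with signal-to-noise across triplicate slides.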 Particulars: small-molecule microarray binding, 635 nm fluorescence; higher = more signal.
Assay [11] in a line: E. coli DRC41 culture turbidity changes, primary screen, E. coli filamentation inducer project, strain DRC41, OD650, 48 h (AID 1152).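 Further: E. coli MC1000 strain DRC41 lacking acrAB efflux pump and sulA.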 Particulars: E. coli DRC41 (acrAB sulA), higher = more signal, called active from +8 up or from −8 down.
Assay [12] can be described thus: small-molecule binders of probe aLefty1, primary screen, biochemical, small-molecule microarray, 635/667 nm fluorescence (AID 1153).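 Further: score merges spot fluorescence with signal-to-noise ratio from the scanned slide images.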 Particulars: higher = more signal.
Assay [13] is described as follows: PSAC antagonists in infected red cells, primary screen, cell-based, P. falciparum Indochina, OD700, 1 h (AID 1154). To be noted: P. falciparum Indochina infected RBC osmotic lysis, higher = more signal, called active from +8 up or from −8 down.
A short description of assay [14]: PSAC antagonists in infected red cells, primary screen, cell-based, P. falciparum Indochina, OD700, 2 h (AID 1155).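 Further: lysis reports solute entry through the parasite surface anion channel PSAC; channel blockers reduce lysis of infected cells.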 Particulars: P. falciparum Indochina infected erythrocytes, osmotic lysis OD700; higher = more signal, called active from +8 up or from −8 down.
Assay [15] can be described thus: osmotic lysis modulators in infected erythrocytes, primary screen, PSAC antagonist project, cell-based, P. falciparum Indochina, OD700, 3 h (AID 1156). Particulars: higher = more signal, called active from +8 up or from −8 down.
Assay [16] is described as follows: PSAC antagonists in infected red cells, primary screen, cell-based, P. falciparum Indochina, OD700, 18 h (AID 1157). Particulars: P. falciparum Indochina infected erythrocytes, osmotic lysis OD700, 18 h; higher = more signal, called active from +8 up or from −8 down.
Assay [17] in a line: modulators of S6 phosphorylation in cells, primary screen, cell-based, A549, cytoblot, luminescence, serum-stimulated (AID 1158).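 Further: serum-stimulated A549 lung adenocarcinoma cells; signal is phosphorylated S6 detected by cytoblot immunostaining with HRP secondary.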 To be noted: A549 phospho-S6 cytoblot, 5 h, higher = more signal.
Assay [18] deals with NADPH oxidase 2 (Homo sapiens) (UniProt P04839). In words: NOX2-dependent H2O2 signal modulators, primary screen, NOX inhibitor project, cell-based, HEK293-NOX2, PMA-stimulated, Amplex Red fluorescence (AID 1159). Further: test concentration not given here. Particulars: 45 min, higher = more signal, called active from +8 up or from −8 down.
Chain of NADPH oxidase 2 (Homo sapiens) (P04839 whole entry, looked up): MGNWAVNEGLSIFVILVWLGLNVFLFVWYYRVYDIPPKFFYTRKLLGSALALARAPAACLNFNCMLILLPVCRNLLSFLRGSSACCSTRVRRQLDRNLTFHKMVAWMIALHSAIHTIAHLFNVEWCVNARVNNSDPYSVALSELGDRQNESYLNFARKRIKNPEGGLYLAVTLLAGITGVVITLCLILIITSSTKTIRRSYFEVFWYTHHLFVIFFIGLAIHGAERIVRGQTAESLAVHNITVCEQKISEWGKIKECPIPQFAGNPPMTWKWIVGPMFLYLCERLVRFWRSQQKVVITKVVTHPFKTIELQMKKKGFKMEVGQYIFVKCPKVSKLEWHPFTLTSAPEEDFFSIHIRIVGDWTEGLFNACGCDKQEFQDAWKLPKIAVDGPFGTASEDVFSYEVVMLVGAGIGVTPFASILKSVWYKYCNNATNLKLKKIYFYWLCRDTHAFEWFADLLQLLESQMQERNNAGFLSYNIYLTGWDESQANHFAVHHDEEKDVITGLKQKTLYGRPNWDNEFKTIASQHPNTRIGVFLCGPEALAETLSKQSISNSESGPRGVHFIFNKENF
Assay [19] deals with NADPH oxidase 4 (Homo sapiens) (UniProt Q9NPH5). In words: NOX4-dependent H2O2 signal modulators, primary screen, NOX inhibitor project, cell-based, HEK293-NOX4, tetracycline-induced, Amplex Red fluorescence (AID 1160). Particulars: 45 min, higher = more signal, called active from +8 up or from −8 down.
Chain of NADPH oxidase 4 (Homo sapiens) (Q9NPH5 whole entry, looked up): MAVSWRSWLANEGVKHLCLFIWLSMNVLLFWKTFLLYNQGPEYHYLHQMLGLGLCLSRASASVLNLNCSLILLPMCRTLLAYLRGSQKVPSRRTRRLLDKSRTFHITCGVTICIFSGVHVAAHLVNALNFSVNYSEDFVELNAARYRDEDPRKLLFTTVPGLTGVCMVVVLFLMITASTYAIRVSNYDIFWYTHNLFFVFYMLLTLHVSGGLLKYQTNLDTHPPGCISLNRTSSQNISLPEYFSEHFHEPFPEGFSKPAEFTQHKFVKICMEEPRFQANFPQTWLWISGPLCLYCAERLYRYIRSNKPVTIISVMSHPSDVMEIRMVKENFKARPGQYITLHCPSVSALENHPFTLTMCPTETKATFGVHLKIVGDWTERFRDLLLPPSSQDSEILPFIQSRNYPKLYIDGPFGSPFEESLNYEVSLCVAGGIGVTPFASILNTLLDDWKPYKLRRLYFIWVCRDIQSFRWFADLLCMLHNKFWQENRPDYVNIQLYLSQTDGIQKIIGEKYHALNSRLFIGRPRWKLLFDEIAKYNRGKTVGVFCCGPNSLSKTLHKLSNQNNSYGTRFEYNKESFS
Assay [20] concerns the target NADPH oxidase 5 (Homo sapiens) (UniProt Q96PH1). In words: NOX5-dependent H2O2 signal modulators, primary screen, NOX inhibitor project, cell-based, HEK293-NOX5, Amplex Red fluorescence (AID 1161). To be noted: HEK293-NOX5, ionomycin, 45 min, higher = more signal.

The source made the active and inactive calls. Unless noted, how the calls were made is not given here.

Chain of Streptavidin (Streptomyces avidinii) (P22629 whole entry, looked up): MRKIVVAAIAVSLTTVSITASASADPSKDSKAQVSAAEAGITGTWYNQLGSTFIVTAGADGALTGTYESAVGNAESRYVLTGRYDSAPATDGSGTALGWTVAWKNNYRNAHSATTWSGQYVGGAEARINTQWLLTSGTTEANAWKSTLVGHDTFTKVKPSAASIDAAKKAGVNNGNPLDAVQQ
Chain of NADPH oxidase 5 (Homo sapiens) (Q96PH1 whole entry, looked up): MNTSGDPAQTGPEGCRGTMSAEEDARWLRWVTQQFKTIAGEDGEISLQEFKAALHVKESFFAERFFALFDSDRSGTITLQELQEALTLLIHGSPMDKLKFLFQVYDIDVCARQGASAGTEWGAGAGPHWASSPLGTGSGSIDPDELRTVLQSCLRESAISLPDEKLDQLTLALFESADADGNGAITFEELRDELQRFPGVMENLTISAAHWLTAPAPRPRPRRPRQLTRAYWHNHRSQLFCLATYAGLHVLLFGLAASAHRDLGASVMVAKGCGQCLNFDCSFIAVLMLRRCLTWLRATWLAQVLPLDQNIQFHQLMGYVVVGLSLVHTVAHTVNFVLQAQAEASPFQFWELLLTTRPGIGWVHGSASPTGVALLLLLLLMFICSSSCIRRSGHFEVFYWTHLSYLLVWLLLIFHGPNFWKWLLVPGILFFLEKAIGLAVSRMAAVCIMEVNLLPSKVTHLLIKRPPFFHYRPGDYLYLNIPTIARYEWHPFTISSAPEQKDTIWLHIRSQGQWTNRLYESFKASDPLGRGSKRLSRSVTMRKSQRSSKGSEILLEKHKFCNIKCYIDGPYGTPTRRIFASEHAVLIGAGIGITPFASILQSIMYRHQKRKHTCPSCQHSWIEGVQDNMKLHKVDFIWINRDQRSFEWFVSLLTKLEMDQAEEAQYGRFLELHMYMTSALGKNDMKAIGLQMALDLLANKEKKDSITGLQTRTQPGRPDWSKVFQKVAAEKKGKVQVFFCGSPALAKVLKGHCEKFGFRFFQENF

In the case of `COC(=O)CC=C[C@@H](C)[C@@H](C=NOC[C@@H](C)[C@H](OCc1ccccc1)C(C)C)OC`, the composite z-score in [1] was 0.0814; in assay [6], -0.437; in [7], -0.161; with Torsin-1A (Homo sapiens) [8], 0.155; with Torsin-1A (Homo sapiens) [9], -0.0103; in assay [10] it was 0.359. Besides, the composite z-score in assay [12] was -0.29. For the same molecule, the z-score was -0.112 (inactive) in [2]; -0.0142 (inactive) in assay [3]; 0.848 (inactive) in assay [4]; 0.0112 (inactive) in assay [5]; 0.14 (inactive) in assay [11]; 2.17 (inactive) in assay [13]. The z-score in assay [14] is 0.319 (inactive); in [15], -0.728 (inactive); in [16] it was -0.0741 (inactive); in assay [17], 0.391; in assay [18], 0.64 (inactive); in assay [19], -0.614 (inactive). For the same molecule, the z-score in [20] is -2.2.
On to `CCO[C@H](c1cc(OC)cc([N+](=O)[O-])c1OC)[C@H](C)[C@@H](OC)[C@H](C)C=CCC(=O)OC`, for which the composite z-score in [1] was 0.018; in assay [6], -0.0837; in assay [7] it was -0.183; with Torsin-1A (Homo sapiens) [8], 0.388; in the assay with Torsin-1A (Homo sapiens) [9], 0.294; in [10], 0.628. Besides, the composite z-score in assay [12] turned out to be 0.0367. For the same molecule, the z-score in assay [2] is -0.267 (inactive); in assay [3], -0.378 (inactive); in [4], 0.0246 (inactive); in assay [5] it was -0.183 (inactive); in assay [11], -0.321 (inactive); in assay [13] it was 2.26 (inactive). Moreover, the z-score is 0.282 (inactive) in assay [14]; 0.528 (inactive) in [15]; 0.318 (inactive) in assay [16]; -0.421 in [17]; -1.73 (inactive) in assay [18]; -0.442 (inactive) in assay [19]. In assay [20], the z-score was -1.11.
Turning to `CCOC(=O)[C@H](Cc1ccccc1)NC(=O)CCC1CC(OC(=O)NCc2ccc3c(c2)OCO3)CC2(CCCC(COC(=O)NCCOC)O2)O1` (stereo not given in full), the composite z-score is 0.274 in assay [1]; 0.91 in assay [6]; -0.016 in [7]; 0.351 in the assay with Torsin-1A (Homo sapiens) [8]; 0.291 in the assay with Torsin-1A (Homo sapiens) [9]; 1.91 in [10]. The composite z-score in assay [12] is -0.0428. In addition, the z-score in assay [2] was -3.06 (inactive); in [3], -0.212 (inactive); in [4], -0.256 (inactive); in assay [5], 0.59 (inactive); in assay [11], -0.11 (inactive); in assay [13], -1.89 (inactive). Moreover, the z-score is -1.39 (inactive) in assay [14]; 0.61 (inactive) in [15]; -1.67 (inactive) in assay [16]; 2.53 in assay [17]; 0.195 (inactive) in assay [18]; -0.931 (inactive) in [19]. This molecule returned a z-score in [20] of -2.16.
As to `CCN1C(=O)[C@H]2[C@H]3[C@H](O)[C@H](O)CC(=NNC(=O)OCc4ccccc4)[C@@H]3CC[C@H]2C1=O`, the composite z-score in assay [1] is 0.0743; in [6], 0.131; in [7] it was -0.0986; with Torsin-1A (Homo sapiens) [8] it was -0.425; with Torsin-1A (Homo sapiens) [9], 0.151; in [10] it was 0.475. In assay [12], the composite z-score was determined as 0.122. Also, the z-score in [2] is 0.235 (inactive); in assay [3], 0.511 (inactive); in [4], -0.746 (inactive); in assay [5], -0.506 (inactive); in assay [11] it was -0.0098 (inactive); in assay [13] it was -0.0022 (inactive). The z-score in [14] is -0.51 (inactive); in [15], -0.698 (inactive); in [16], -0.0637 (inactive); in assay [17], -0.376; in assay [18], 0.424 (inactive); in assay [19], 0.525 (inactive). In addition, in assay [20], the z-score is 0.296.
